# Measured values: the supplement of paper PMC11001985
# Unmarked numbers belong to inactive results.
# Compound: C#CCNC(=O)CCSSCCC(=O)NCCc1ccc(C=O)c(C=O)c1
# Assay: lysine labeling ratio R10:1 (500 µM / 50 µM probe), SILAC-ABPP in living cells; higher = lower intrinsic lysine reactivity toward the probe, active = 2 or less
# Details: HeLa; probe concentrations 500 vs 50 µM
# Outline: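 Measurements came from LC-MS/MS on a TIMS-TOF Pro of mixed SILAC light and heavy HeLa lysates after click to biotin-azide, trypsin digestion, neutravidin capture, DTT release and alkylation. Before lysis, the living cells sat in PBS at room temperature with 50 µM or 500 µM of an alkyne-tagged, disulfide-linked lysine probe, and labels were swapped forward and reverse. R per lysine is the median across both swap directions of the filtered median high-probe/low-probe MS1 peptide ratio. The cap is 20.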
# UniProt P05783, sequence (P05783 whole entry): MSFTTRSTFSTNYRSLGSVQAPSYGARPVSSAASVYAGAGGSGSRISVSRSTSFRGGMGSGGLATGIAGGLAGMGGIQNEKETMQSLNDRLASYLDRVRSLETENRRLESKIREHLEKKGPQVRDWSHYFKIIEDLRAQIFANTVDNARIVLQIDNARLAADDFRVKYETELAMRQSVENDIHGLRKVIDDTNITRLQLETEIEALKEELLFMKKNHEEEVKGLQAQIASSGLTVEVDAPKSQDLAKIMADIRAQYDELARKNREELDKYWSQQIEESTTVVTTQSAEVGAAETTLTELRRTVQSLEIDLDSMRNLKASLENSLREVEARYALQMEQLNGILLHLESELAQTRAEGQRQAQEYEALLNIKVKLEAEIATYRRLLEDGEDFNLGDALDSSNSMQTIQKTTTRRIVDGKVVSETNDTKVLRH
# UniProt Q01082, sequence (Q01082 whole entry): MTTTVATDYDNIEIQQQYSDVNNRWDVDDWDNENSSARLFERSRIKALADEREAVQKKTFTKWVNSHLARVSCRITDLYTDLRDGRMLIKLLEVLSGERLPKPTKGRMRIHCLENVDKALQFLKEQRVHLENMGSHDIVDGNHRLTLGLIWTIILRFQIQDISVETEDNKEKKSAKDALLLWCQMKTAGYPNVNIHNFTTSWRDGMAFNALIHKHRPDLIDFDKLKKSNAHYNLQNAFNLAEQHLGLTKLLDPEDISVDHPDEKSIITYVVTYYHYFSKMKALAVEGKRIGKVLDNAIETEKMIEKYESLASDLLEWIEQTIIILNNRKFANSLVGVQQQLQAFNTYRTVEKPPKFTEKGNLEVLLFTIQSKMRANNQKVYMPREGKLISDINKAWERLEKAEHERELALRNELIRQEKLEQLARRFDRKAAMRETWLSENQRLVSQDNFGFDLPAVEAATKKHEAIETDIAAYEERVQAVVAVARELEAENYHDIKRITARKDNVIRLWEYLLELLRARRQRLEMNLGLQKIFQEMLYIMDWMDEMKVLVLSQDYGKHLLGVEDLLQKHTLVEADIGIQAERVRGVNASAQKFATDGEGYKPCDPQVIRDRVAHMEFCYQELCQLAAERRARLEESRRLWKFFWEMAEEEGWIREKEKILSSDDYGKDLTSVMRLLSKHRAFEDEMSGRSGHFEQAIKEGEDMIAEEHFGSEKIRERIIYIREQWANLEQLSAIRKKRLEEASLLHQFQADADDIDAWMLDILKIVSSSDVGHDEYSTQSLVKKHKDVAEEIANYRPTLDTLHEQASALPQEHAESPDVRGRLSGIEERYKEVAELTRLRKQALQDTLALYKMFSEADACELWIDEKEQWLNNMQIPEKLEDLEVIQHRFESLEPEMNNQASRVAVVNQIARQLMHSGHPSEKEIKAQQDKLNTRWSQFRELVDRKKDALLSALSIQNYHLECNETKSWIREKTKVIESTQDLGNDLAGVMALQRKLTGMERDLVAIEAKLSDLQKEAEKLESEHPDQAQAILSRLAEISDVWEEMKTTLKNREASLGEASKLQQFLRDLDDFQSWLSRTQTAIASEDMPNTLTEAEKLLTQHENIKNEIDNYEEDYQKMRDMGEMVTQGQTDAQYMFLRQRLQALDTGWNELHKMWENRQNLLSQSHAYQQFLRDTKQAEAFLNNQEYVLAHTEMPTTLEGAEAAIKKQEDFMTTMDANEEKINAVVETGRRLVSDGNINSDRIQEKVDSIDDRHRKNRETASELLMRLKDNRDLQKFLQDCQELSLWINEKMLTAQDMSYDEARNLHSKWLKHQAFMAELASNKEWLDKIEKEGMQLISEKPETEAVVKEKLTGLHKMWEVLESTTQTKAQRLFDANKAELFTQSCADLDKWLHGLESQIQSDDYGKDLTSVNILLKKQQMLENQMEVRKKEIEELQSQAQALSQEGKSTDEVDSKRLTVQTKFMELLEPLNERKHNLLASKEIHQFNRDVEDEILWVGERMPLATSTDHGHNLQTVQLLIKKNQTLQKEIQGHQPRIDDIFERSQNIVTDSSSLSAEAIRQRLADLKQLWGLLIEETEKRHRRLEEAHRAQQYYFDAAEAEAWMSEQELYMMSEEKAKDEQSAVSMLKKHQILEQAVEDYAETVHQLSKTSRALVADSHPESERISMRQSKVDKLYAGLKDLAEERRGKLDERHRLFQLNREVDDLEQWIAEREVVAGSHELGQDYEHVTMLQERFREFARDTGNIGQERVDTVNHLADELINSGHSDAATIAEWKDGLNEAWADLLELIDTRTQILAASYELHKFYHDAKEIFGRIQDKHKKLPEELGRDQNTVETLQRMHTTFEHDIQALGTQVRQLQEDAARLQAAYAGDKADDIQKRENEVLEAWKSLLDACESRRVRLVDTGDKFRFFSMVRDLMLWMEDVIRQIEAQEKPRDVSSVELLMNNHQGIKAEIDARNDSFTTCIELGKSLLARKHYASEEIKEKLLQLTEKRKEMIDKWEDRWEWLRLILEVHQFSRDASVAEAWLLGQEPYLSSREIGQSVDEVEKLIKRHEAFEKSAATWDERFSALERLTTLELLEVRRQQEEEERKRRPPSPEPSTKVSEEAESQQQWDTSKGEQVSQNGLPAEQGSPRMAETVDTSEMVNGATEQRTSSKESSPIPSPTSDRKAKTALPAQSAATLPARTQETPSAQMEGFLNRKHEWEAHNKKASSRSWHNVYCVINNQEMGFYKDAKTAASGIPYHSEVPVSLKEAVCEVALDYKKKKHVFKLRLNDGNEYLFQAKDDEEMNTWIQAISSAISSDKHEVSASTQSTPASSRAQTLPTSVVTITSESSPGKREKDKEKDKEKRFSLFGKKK
# UniProt P21589, sequence (P21589 whole entry): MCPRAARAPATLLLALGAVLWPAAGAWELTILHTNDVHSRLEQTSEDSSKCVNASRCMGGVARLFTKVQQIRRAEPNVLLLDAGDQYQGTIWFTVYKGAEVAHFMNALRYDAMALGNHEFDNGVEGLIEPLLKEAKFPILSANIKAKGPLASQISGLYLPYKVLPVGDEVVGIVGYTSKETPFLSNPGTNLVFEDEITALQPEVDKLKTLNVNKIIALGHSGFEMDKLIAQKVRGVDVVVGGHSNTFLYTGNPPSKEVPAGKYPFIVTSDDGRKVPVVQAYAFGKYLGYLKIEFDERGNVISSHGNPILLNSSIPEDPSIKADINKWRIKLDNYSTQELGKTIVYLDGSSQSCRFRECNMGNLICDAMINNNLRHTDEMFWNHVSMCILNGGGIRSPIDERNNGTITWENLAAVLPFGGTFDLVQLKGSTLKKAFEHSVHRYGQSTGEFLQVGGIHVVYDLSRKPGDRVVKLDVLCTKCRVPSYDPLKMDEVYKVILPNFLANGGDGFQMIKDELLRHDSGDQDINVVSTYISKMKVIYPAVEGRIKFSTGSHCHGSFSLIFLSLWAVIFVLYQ
# UniProt Q96CT7, sequence (Q96CT7 whole entry): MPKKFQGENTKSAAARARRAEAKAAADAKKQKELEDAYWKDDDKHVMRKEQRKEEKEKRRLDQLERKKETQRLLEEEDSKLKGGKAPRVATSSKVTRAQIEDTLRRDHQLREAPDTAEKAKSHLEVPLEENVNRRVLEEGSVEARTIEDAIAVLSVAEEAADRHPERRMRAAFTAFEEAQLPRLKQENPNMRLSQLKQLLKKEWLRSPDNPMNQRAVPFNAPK
# UniProt P13797, sequence (P13797 whole entry): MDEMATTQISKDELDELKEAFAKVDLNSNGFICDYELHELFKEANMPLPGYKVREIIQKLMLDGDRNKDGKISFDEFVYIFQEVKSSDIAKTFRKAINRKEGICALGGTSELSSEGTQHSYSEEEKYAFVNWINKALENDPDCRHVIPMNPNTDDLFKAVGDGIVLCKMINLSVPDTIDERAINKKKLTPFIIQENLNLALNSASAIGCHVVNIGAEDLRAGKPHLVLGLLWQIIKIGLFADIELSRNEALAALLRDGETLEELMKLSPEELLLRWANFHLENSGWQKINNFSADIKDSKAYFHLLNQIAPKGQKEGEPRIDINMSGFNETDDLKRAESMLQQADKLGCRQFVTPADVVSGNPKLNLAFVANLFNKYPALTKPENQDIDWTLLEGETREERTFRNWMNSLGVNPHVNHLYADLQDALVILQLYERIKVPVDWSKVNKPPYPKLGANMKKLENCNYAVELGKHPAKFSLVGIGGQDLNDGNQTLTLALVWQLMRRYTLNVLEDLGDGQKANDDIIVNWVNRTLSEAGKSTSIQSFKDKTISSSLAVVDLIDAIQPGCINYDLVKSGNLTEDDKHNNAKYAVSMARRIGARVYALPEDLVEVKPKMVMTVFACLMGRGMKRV
# UniProt P22234, sequence (P22234 whole entry): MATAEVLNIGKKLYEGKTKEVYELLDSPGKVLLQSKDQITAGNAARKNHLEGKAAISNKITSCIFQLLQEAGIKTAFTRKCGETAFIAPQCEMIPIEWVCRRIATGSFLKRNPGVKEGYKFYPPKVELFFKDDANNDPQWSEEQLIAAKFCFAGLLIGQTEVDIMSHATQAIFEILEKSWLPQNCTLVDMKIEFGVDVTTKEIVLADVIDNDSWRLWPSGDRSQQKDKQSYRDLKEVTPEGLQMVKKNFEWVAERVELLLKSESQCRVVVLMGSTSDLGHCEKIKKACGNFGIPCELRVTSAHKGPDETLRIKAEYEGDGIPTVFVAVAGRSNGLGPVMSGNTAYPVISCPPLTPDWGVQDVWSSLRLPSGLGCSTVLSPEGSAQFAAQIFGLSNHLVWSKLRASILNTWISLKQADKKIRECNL
# UniProt P47756, sequence (P47756 whole entry): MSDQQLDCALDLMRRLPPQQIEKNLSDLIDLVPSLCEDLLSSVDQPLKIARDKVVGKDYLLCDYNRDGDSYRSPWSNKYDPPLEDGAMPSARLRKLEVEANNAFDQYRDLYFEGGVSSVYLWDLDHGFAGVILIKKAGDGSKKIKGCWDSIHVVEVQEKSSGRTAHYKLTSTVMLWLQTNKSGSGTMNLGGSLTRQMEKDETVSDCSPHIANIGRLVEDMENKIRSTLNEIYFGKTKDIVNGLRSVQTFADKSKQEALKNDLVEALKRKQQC
row,Target,lysine labeling ratio R10:1
1,MYH9 (lysine site: K1389) (UniProt P35579),2.38
2,PLS3 (lysine site: K335) (UniProt P13797),0.765 (active)
3,CLTB (lysine site: K122) (UniProt P09497),2.57
4,CCT2 (lysine site: K250) (UniProt P78371),1.5 (active)
5,DDX3X (lysine site: K81) (UniProt O00571),2.77
6,KIAA1549 (lysine site: K1195) (UniProt Q9HCM3),2.77
7,PDIA4 (lysine site: K145) (UniProt P13667),0.551 (active)
8,PTGES2 (lysine site: K225) (UniProt Q9H7Z7),1.93 (active)
9,FRAS1 (lysine site: K1628) (UniProt Q86XX4),3.34
10,AHNAK (lysine site: K128) (UniProt Q09666),1.37 (active)
11,UniProt Q15149 (lysine site: K746),2.49
12,CCDC124 (lysine site: K94) (UniProt Q96CT7),4.68
13,EGFR (lysine site: K325) (UniProt P00533),5.84
14,SPTBN1 (lysine site: K714) (UniProt Q01082),2.12
15,HNRNPU (lysine site: K614) (UniProt Q00839),2.36
16,DSG2 (lysine site: K562) (UniProt Q14126),6.57
17,L1CAM (lysine site: K998) (UniProt P32004),6.57
18,LAMC1 (lysine site: K1039) (UniProt P11047),3.94
19,PGK1 (lysine site: K30) (UniProt P00558),2.54
20,SLC25A13 (lysine site: K487) (UniProt Q9UJS0),4.12

row,Target,lysine labeling ratio R10:1
1,SCAMP3 (lysine site: K102) (UniProt O14828),1.06 (active)
2,MSN (lysine site: K79) (UniProt P26038),2.55
3,ADGRG2 (lysine site: K592) (UniProt Q8IZP9),2.37
4,PTGFRN (lysine site: K576) (UniProt Q9P2B2),2.67
5,CKAP4 (lysine site: K301) (UniProt Q07065),2.85
6,UniProt Q29980 (lysine site: K190),1.17 (active)
7,RPS3A (lysine site: K152) (UniProt P61247),3.85
8,PTPRS (lysine site: K897) (UniProt Q13332),2.19
9,PAICS (lysine site: K304) (UniProt P22234),4.39
10,CAPZB (lysine site: K57) (UniProt P47756),1.35 (active)
11,PLXNA2 (lysine site: K542) (UniProt O75051),1.9 (active)
12,CCT3 (lysine site: K203) (UniProt P49368),4.58
13,UniProt P15941 (lysine site: K1125),3
14,SPTBN1 (lysine site: K1063) (UniProt Q01082),7.24
15,PDCD6IP (lysine site: K640) (UniProt Q8WUM4),0.892 (active)
16,UniProt P21589 (lysine site: K326),1.17 (active)
17,KRT18 (lysine site: K407) (UniProt P05783),8.64
18,KRT18 (lysine site: K187) (UniProt P05783),3.47
19,GBE1 (lysine site: K554) (UniProt Q04446),0.937 (active)
20,TNFRSF10B (lysine site: K72) (UniProt O14763),3.31
